Measured values taken from PubChem BioAssay (EPA / NIEHS).
Activity calls are given as the source filed them. The calls were made as follows: active = hit-call score of the fitted dose curve at least 0.9, where 1 is the maximum; inactive = score below 0.9.

test: ATG_NFI_CIS: Attagene CIS-FACTORIAL HepG2 Assay for human Nuclear Factor I (NFI) (AID 2282989); settings: HepG2 cis-regulatory reporter, NFI response element transcription; actives raise or lower the signal
Experimental: ATG_CIS is a cell-based, multiplexed-readout assay that uses HepG2, a human liver cell line, with measurements taken at 24 hours after chemical dosing in a 24-well plate.ATG_NFI_CIS is one of 52 assay component(s) measured or calculated from the ATG_CIS assay. It is designed to make measurements of mRNA induction, a form of inducible reporter, as detected with fluorescence intensity signals by Reverse transcription polymerase chain reaction (RT-PCR) and Capillary electrophoresis technology.Data from the assay component ATG_NFI_CIS was analyzed into 1 assay endpoint. This assay endpoint, ATG_NFI_CIS, was analyzed with bidirectional fitting relative to DMSO as the negative control and baseline of activity. Using a type of inducible reporter, measures of mRNA for gain or loss-of-signal activity can be used to understand the reporter gene at the transcription factor-level as they relate to the gene NFIA. Furthermore, this assay endpoint can be referred to as a primary readout, because this assay has produced multiple assay endpoints where this one serves a reporter gene function. To generalize the intended target to other relatable targets, this assay endpoint is annotated to the dna binding intended target family, where the subfamily is nuclear factor I.
Human liver HepG2 cells are transiently transfected with multiple reporter transcription units (MRTUs) in 6-well plates using FuGene 6 reagent (Roche; 3 ml FuGene/1 mg DNA). The MRTU constructs are regulated by a cis-regulating element (promoter). […] A major difference between the CIS and TRANS system is that in CIS activities of endogenous TFs are measured, whereas the TRANS assay evaluates changes in activities of exogenous, chimeric NR-Gal4 proteins. […] At the end of 24 hour incubation, total RNA was isolated using TriZol reagent (Invitrogen). The isolated RNA is then reverse-transcribed using oligo(dT) primer and Mo-MLV reverse transcriptase (Invitrogen) with DNAse I (Ambion) treatment for 30 min. The one-tenth of the produced cDNA was amplified by PCR using Taq DNA polymerase (Invitrogen) and two reporter sequence-specific primers. The PCR products were fluorescently labeled by primer extension with 6-arboxyfluorescein (6-FAM) 5'-labeled reporter sequence-specific primer (2 min at 95 C, 20 s at 68 C and 10 min at 72 C) and these products were digested with 5U of HpaI (New England Biolabs) for 2h at 37 C. The fragments were purified using Qiaquick PCR columns (Qiagen), analyzed on an ABI 3130xL genetic analyzer (Applied Biosystems) with peak positions identified by using a set of X-rhodamine (ROX)-labeled MapMarker1000 molecular weight standards (BioVentures). The raw capillary electrophoresis data was processed using Attagraph software (Attagene).

outcome, inactive:
CC1(C)S[C@@H]2[C@H](NC(=O)COc3ccccc3)C(=O)N2[C@H]1C(=O)O
CCC(Cc1ccccc1)(C(=O)c1ccc(N2CCOCC2)cc1)N(C)C (stereo not given)
CCC(C)OC(=O)c1ccc(O)cc1 (stereo not given)
O=Cc1ccc(CO)o1
CC(C)CCCC(C)CC=O (stereo not given)
COCc1c(C(C)C)nc(C(C)C)c(/C=C/[C@@H](O)C[C@@H](O)CC(=O)O)c1-c1ccc(F)cc1
O=C1c2cccc(O)c2C(=O)c2c(O)cc(CO)cc21
CC/C=C\C/C=C\C/C=C\CCCCCCCC(=O)O
CCCCCCCCCCCSCC(=O)O
CCCCC/C=C\C/C=C\CCCCCCCC(=O)OC
COc1cc(NC(=O)CC(C)=O)c(OC)cc1Cl
C=CC=CC=CCCCCC
CCCCCCCCCCCCCCCC[n+]1ccccc1
CC(=O)Oc1ccc(C(C)=O)cc1
COC(=O)C1=C(C)NC(C)=C(C(=O)OCC(C)C)C1c1ccccc1[N+](=O)[O-] (stereo not given)
OCCN(CCO)c1ccccc1
CCCCCCCCCCCCCOP(=O)(O)O
Cc1cccc(N)n1
Cc1ccc(OC(=O)CC(C)C)cc1
CC(C)CC(O)Cc1ccccc1 (stereo not given)
NC(=O)N=NC(N)=O
O=C1Nc2ccccc2C1(c1ccc(O)cc1)c1ccc(O)cc1
CC1=CC[C@H](C(C)C)C=C1
CC(C)CCCCCOC(=O)CCS
O=c1n(CCO)c(=O)n(CCO)c(=O)n1CCO
CCCCC(CC)COC(=O)c1ccccc1 (stereo not given)
N#[N+]c1ccc2c(S(=O)(=O)[O-])cccc2c1O
OCCc1ccncc1
CCCc1ccc(OC)cc1
Nc1cccc(C(F)(F)F)c1
CC(=O)c1ccc[nH]1
CC(=O)OCc1ccco1
OC1CCCC1
Cc1cccc(C(=O)O)c1
CC[C@H]1OC(=O)[C@H](C)[C@@H](O[C@H]2C[C@@](C)(OC)[C@@H](O)[C@H](C)O2)[C@H](C)[C@@H](O[C@@H]2O[C@H](C)C[C@H](N(C)C)[C@H]2O)[C@](C)(O)C[C@@H](C)C(=NOCOCCOC)[C@H](C)[C@@H](O)[C@]1(C)O
O=C(O)C(c1ccc(Cl)cc1)c1ccc(Cl)cc1
C[C@]12CCC(=O)C=C1CC[C@@H]1[C@@H]2C(=O)C[C@@]2(C)[C@H]1CC[C@]2(O)C(=O)CO
CC(CC=O)CCCC(C)(C)O (stereo not given)
COc1ccc2nc(N)sc2c1
O=C(OCC1CCC2OC2C1)C1CCC2OC2C1 (stereo not given)
